# In all, about 110,000 compounds went through this assay and about 1,400 (1.3%) were called active. Shown is part of a subset that was picked to be rich in actives. Values without a mark were called inactive.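 How the source made its calls: active means Z score or B-score, a plate-position-corrected score, falls beyond the plate's 99.7% confidence bounds, in either direction; inactive means both scores lie inside the 99.7% bounds.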
# Target: Sodium-dependent dopamine transporter (Homo sapiens) (UniProt Q01959)
# Sequence (Q01959 whole entry, looked up): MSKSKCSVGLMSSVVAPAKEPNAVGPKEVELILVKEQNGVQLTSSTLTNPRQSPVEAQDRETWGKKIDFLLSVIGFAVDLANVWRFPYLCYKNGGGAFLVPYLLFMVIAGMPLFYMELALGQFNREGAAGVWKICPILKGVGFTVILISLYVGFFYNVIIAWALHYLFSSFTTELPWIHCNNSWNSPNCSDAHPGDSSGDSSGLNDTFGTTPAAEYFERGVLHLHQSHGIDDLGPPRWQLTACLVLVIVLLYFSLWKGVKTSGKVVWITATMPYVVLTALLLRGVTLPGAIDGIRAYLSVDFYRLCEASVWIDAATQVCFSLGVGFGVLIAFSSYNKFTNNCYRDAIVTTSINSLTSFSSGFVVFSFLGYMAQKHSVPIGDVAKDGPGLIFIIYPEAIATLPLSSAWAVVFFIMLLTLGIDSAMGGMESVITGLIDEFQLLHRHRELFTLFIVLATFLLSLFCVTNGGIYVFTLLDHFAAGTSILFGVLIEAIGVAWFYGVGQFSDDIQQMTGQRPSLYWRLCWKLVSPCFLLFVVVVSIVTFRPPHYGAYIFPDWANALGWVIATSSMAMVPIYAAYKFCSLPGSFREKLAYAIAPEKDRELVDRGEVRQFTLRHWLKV
# Test: changed hDAT dopamine uptake under cocaine IC80, either direction, primary screen, cocaine antagonist project, cell-based, LLC-PK1 hDAT, [14C]-dopamine uptake, MLSMR (AID 449768);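 further: scored against the spread of the other compound wells on the same plate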
# Conditions: LLC-PK1 hDAT cells, [14C]-dopamine uptake with cocaine IC80; at 10 µM; actives deviate in either direction
row,SMILES,B-score
1,COC(=O)C1=C(c2cc3ccccc3o2)C[C@@H]2CC[C@H]1N2C(=O)NC1CCCCC1,-0.718
2,COc1ccccc1CN1CCN(C(=O)Cc2ccccc2)CC1,0.503
3,COC(=O)C1=C(c2ccccc2)C[C@@H]2CC[C@H]1N2C(=O)N1CCCCC1,-0.0906
4,CC(C)c1ccc(OCC(=O)N2CCN(C)CC2)c(Br)c1,-0.237
5,O=C(COc1ccc2ccccc2c1)N1CCN(Cc2ccncc2)CC1,-1.8 (active)

# Reference: PubChem BioAssay AID449768 (Vanderbilt High Throughput Screening Facility, 2010)
